Reference: the supplement of paper PMC13380429
Unmarked numbers belong to inactive results.

Test system: Vero E6 infected with SARS-CoV-2
Test: inhibition of SARS-CoV-2 cytopathic effect; higher = more antiviral protection, active = above 15
Conditions: 48 h

| SMILES | inhibition of SARS-CoV-2 cytopathic effect (1 nM) | inhibition of SARS-CoV-2 cytopathic effect (8.33 nM) | inhibition of SARS-CoV-2 cytopathic effect (100 nM) | inhibition of SARS-CoV-2 cytopathic effect (833.33 nM) | inhibition of SARS-CoV-2 cytopathic effect (10000 nM) |
| --- | --- | --- | --- | --- | --- |
| COc1cc2/c(=N/c3ccc(Br)cc3F)nc[nH]c2cc1OCC1CCN(C)CC1 [vandetanib] | -1.28% | 2.63% | -1.67% | -6.04% | -3.93% |
| N=C(N)Nc1ccc(Cl)cc1 [4-chlorophenylguanidine] | 0.9% | 1.22% | 0.63% | -0.99% | 0.95% |
| Cc1ncc(CO)c(CO)c1O [pyridoxine] | -15.8% | -9.76% | -7.58% | -12.7% | -14.1% |
| CCCCCCCCCCC(C)(C)C(=O)Nc1c(OC)cc(OC)cc1OC | 0.52% | 6.1% | 5.14% | 0.51% | 0.93% |
| O=C(O)[C@H]1CCCN(CCC=C(c2ccccc2)c2ccccc2)C1 (racemic) | -0.52% | -1.42% | -2.13% | -4.16% | -2.22% |
| NC(=O)c1cccc(-c2cccc(OC(=O)NC3CCCCC3)c2)c1 | 1.14% | 3.25% | 1.96% | 1.41% | 1.6% |
| Cc1[nH]c(/C=C2\C(=O)Nc3ccc(S(=O)(=O)Cc4c(Cl)cccc4Cl)cc32)c(C)c1C(=O)N1CCC[C@@H]1CN1CCCC1 | -0.63% | -2.66% | -1.94% | 1.33% | 50.2% (active) |
| CCCCNC(=O)[C@@H]1Cc2ccccc2N1C(=O)[C@@H](N)CC [butabindide] | 1.64% | 1.33% | -3.07% | 1.68% | 2.75% |
| CC[C@@H](CO)NCCN[C@@H](CC)CO [ethambutol] | 3.83% | 4.26% | 4.86% | 5.12% | 2.55% |
| CC(=O)Nc1ccc(S(=O)(=O)Nc2ccc([N+](=O)[O-])cc2)cc1 [sulfanitran] | -1.18% | -2.16% | 0.76% | 0.27% | -4.49% |
